From PubChem BioAssay (NCATS)
Inconclusive results are not listed. Active and inactive are the calls of the source. Calls follow the shape of the dose curve; as a rule, active = well fitted curve in the direction sought with a large enough effect; inconclusive = small, poorly fitted or top-dose-only effect, or another doubt; inactive = no such curve, though single readings can be large; an effect the other way counts as inactive or inconclusive.

Experiments:
[1] = biological target: Glutathione peroxidase 1 (Homo sapiens) (UniProt P07203); assay: Primary qHTS Assay for Inhibitors of Recombinant Selenoprotein Glutathione Peroxidase 1 (GPX1) (AID 1845191); also: nearly all actives have a fitted effect of over 65% in size; as to activity, negative = inhibition: % is scaled to controls: 0 for no effect and ±100 for the full control effect
Method in brief: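 NADPH consumption tracked by fluorescence at 340/450 nm between t=0 and t=15 min, room temperature. Final mix: 10 nM GPX1, 100 nM glutathione reductase, 1 mM GSH, 0.5 mM NADPH, 0.5 mM cumene hydroperoxide, 0.01% BSA; 30 min compound–enzyme preincubation.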

[2] = biological target: Phospholipid hydroperoxide glutathione peroxidase GPX4 (Homo sapiens) (UniProt P36969); assay: Primary qHTS Assay for Inhibitors of Recombinant Selenoprotein Glutathione Peroxidase 4 (GPX4) (AID 1845192); also: nearly all actives have a fitted effect of over 65% in size
Method in brief: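 NADPH consumption followed by fluorescence at 340/450 nm, t=0 and after 15 min at room temperature. Reaction started with cumene hydroperoxide (0.5 mM final) after 30 min compound–GPX4 preincubation; final 200 nM GPX4, 100 nM GR, 1 mM GSH, 0.5 mM NADPH.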

[3] = biological target: Luciferin 4-monooxygenase (Photinus pyralis) (UniProt P08659); assay: Primary firefly luciferase (FLuc) qHTS assay for identification of artifact compounds. (AID 1845220); also: nearly all actives have a fitted effect of over 60% in size
Method in brief: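 FLuc 10 nM; luciferin 10 uM; ATP 10 uM; Tris-acetate pH 7.6, Mg-acetate 10 mM; 15 min RT preincubation; 5 min reaction; luminescence.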

[4] = tested on: Nanoluciferase (engineered Oplophorus gracilirostris luciferase); assay: Primary Nanoluciferase (NLuc) qHTS assay for identification of artifact compounds. (AID 1845222);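 also: NLuc secreted into diluted conditioned medium of S16 cells; series mostly up to about 54 µM; 0% = DMSO and -100% = no enzyme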
Method in brief: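 NLuc from S16 cell medium (1:55) plus test compounds, 15 min, room temperature. Luminescence after Nano-Glo (1:100) addition, 5 min.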

[5] = Primary redox qHTS assay for identification of artifact compounds. (AID 1845223);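 also: 0% = DMSO and 100% = reference compound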
Method in brief: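 Redox-cycling detection via DTT (250 uM final) oxidation coupled to Amplex Red (25 uM)/HRP (250 mU/mL) in HBSS. 15 min preincubation plus 30 min after DTT, room temperature. Ex/Em 525/598 nm; 4-parameter Hill fit against DMSO and 10 uM DA3003.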

[6] = Primary fluorescence-based thiol-reactive (MSTI) qHTS assay for identification of artifact compounds. (AID 1845221);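 also: series mostly up to about 54 µM; thiol-reactive compounds lower the probe fluorescence signal; nearly all actives have a fitted effect of over 65% in size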
Method in brief: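 One-hour, room-temperature, dark incubation of compound with 4 uM MSTI in PBS (pH 7.4, 2% DMSO) precedes a fluorescence read at 525 nm excitation, 598 nm emission; Hill-equation fitting yields concentration-response values.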

Sequence of Glutathione peroxidase 1 (Homo sapiens) (P07203 whole entry, looked up): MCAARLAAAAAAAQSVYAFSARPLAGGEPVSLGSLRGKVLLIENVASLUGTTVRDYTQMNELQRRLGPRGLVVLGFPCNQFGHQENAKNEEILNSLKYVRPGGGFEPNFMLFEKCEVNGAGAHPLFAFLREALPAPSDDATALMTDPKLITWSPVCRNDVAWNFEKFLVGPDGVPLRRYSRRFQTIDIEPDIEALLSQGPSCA
Sequence of Phospholipid hydroperoxide glutathione peroxidase GPX4 (Homo sapiens) (P36969 whole entry, looked up): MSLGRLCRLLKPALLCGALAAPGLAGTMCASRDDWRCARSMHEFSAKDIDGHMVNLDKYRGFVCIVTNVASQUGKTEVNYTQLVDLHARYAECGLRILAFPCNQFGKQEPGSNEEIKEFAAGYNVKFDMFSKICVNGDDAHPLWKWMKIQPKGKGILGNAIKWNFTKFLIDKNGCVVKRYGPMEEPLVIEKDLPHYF

Cc1cn2c(n1)Cc1ccc(Cl)cc1C(c1ccc(N)cc1)=N2
inactive: Potency [1] | Potency [2] | Potency [3] | Potency [4] | Potency [5]

CC1CCCC(O)CC(=O)c2c(O)cc(O)cc2CC(=O)O1 (stereo unspecified)
inactive: Potency [1] | Potency [2] | Potency [3] | Potency [4] | Potency [5]

CCc1cc(C(N)=O)ccc1-n1nc(C(C)C)c2c(-n3cnc(-c4cnn(C)c4)c3)ccnc21
inactive: Potency [1] | Potency [2] | Potency [6] | Potency [4]

O=C(Nc1ccc(Cl)cc1)Nc1cccc(-c2cccc(N3CCCC3)n2)c1
inactive: Potency [1] | Potency [2] | Potency [6] | Potency [4] | Potency [5]

COc1cc2ncnc(Nc3ccc(F)c(Cl)c3)c2cc1O
inactive: Potency [1] | Potency [2] | Potency [3] | Potency [5]

CN1CCN(C2=Nc3ccccc3Nc3ccc(OS(=O)(=O)C(F)(F)F)cc32)CC1
inactive: Potency [1] | Potency [2] | Potency [3] | Potency [4] | Potency [5]

CNC(=O)c1ccc2c(c1)CCO[C@H]2CCN1CCN(c2ccc(OC)cc2)CC1
inactive: Potency [1] | Potency [2] | Potency [3] | Potency [4] | Potency [5]

CC1(CO)CC2C(O)C3=C(CC(C)(O)C2C1)C(=O)OC3 (stereo unspecified)
inactive: Potency [1] | Potency [2] | Potency [3] | Potency [4] | Potency [5]

CC(CCC1(O)OC2CC3C4CC=C5C[C@@H](O[C@@H]6O[C@H](CO)[C@@H](O[C@@H]7O[C@@H](C)[C@H](O)[C@@H](O)[C@H]7O)[C@H](O)[C@H]6O[C@@H]6O[C@@H](C)[C@H](O)[C@@H](O)[C@H]6O)CC[C@]5(C)C4CC[C@]3(C)[C@@]2(O)[C@@H]1C)CO[C@@H]1O[C@H](CO)[C@@H](O)[C@H](O)[C@H]1O (stereo partly specified)
inactive: Potency [1] | Potency [2] | activity change, negative = thiol reactive [6] 40.3% [at 11.5 µM] | activity, negative = inhibition [4] 0% [at 11.6 µM]

O=C(NNc1nc2cc(F)ccc2n2cccc12)c1cnccn1
inactive: Potency [1] | Potency [2] | Potency [3] | Potency [4] | Potency [5]

CC(=O)N[C@H]1[C@H](O[C@H]2CC[C@@]3(C)C(CC[C@]4(C)C3CC=C3C5CC(C)(C)CC[C@]5(C(=O)O)C(O)C[C@]34C)C2(C)C)O[C@H](CO[C@@H]2O[C@H](C)[C@H](O)[C@H](O)[C@H]2O[C@@H]2OC[C@@H](O)[C@H](O)[C@H]2O)[C@@H](O)[C@@H]1O (stereo partly specified)
inactive: Potency [1] | Potency [2] | activity change, negative = thiol reactive [6] 111% [at 11.5 µM] | activity, negative = inhibition [4] 3.71% [at 11.6 µM]

CC1(C)CC[C@]23CO[C@@]4(CCC5[C@@]6(C)CC[C@H](O[C@@H]7OC[C@H](O[C@@H]8O[C@H](CO)[C@@H](O)[C@H](O)[C@H]8O[C@@H]8OC[C@@H](O)[C@H](O)[C@H]8O)[C@H](O)[C@H]7O)[C@@](C)(CO)C6CC[C@@]5(C)[C@]4(C)CC2=O)[C@@H]3C1 (stereo partly specified)
inactive: Potency [1] | Potency [2] | activity change, negative = thiol reactive [6] 249% [at 11.5 µM] | activity, negative = inhibition [4] 3.95% [at 11.6 µM]

CC(O)C(C)n1ncn(-c2ccc(N3CCN(c4ccc(OCC5COC(Cn6cncn6)(c6ccc(Cl)cc6Cl)O5)cc4)CC3)cc2)c1=O (stereo unspecified)
inactive: Potency [1] | Potency [2] | Potency [3] | Potency [4] | Potency [5]

COc1cc(-c2cn(C3CCc4c(F)cccc4N(CC(F)(F)F)C3=O)nn2)ccc1-n1cnc(C)c1 (stereo unspecified)
inactive: Potency [1] | Potency [2] | Potency [3] | Potency [4] | Potency [5]

O=C(NCCCN1CCC2(CC1)OCc1ccccc12)[C@H]1CCCN1Cc1ccccc1
inactive: Potency [1] | Potency [2] | Potency [6] | Potency [4] | Potency [5]

CC(C)c1ccc(-c2cc(=O)c3ccccc3o2)cc1
inactive: Potency [1] | Potency [2] | Potency [6] | Potency [4] | Potency [5]

O=C(Nc1cnc(Cl)nc1)c1ccc(F)c(F)c1
inactive: Potency [1] | Potency [2] | Potency [6] | Potency [4] | Potency [5]

CC(C)Nc1nc(Nc2ccccc2)nc(-c2ccccc2)n1
inactive: Potency [1] | Potency [2] | Potency [6] | Potency [4] | Potency [5]

FC(F)(F)c1ccccc1-c1cc(C(F)(F)F)c2nc(C3=NOC4(CCCCC4)C3)[nH]c2c1
inactive: Potency [1] | Potency [2] | Potency [6] | Potency [4] | Potency [5]

CC(=O)OC[C@]12[C@H](OC(C)=O)C(=O)[C@@H]3[C@@H](O)[C@@]14O[C@@]3(C)COC(=O)c1cccnc1[C@@H](C)[C@H](C)C(=O)O[C@@H]([C@H](O)[C@@H]2OC(C)=O)[C@]4(C)O
inactive: Potency [1] | Potency [2] | Potency [4]

Cc1cc(C(C)Nc2ccccc2C(=O)O)c2nc(N3CCOCC3)cc(=O)n2c1 (stereo unspecified)
inactive: Potency [1] | Potency [2] | Potency [4]

C=C[C@H](/C=C\c1ccc(O)cc1)c1ccc(O)cc1
inactive: Potency [1] | Potency [2] | Potency [6] | Potency [4] | Potency [5]

COc1ccccc1-c1ccc(-c2cn(C(=O)N3CCCCC3Cc3ccccc3)nn2)cc1 (stereo unspecified)
inactive: Potency [1] | Potency [2] | Potency [6] | Potency [4] | Potency [5]

O=C(Nc1nnc(-c2ccc3c(c2)OCCO3)o1)C1CCCCC1
inactive: Potency [1] | Potency [2] | Potency [6] | Potency [4] | Potency [5]
